# Calls of active or inactive are those of the source. Calls come from the whole dose curve; as a rule, active = well fitted curve in the direction sought with a large enough effect; inactive = no such curve, though single readings can be large or run the other way.
# Biological target: Epidermal growth factor receptor (Homo sapiens) (UniProt P00533)
# Experiment: Assay for Inhibitors of the ERK Signaling Pathway using a Homogeneous Screening Assay: EGFR L858R Kinase Inhibition
# Conditions: EGFR L858R kinase biochemical inhibition assay; series mostly up to 65.8 µM
# Description: qHTS Assay for Inhibitors of the ERK Signaling Pathway using a Homogeneous Screening Assay
# NIH Chemical Genomics Center [NCGC]
# NIH Molecular Libraries Screening Centers Network [MLSCN]
# Assay Submitter (PI): Dr. Wei Zheng, NCGC/NIH
# The Ras/extracellular-signal-regulated kinase (ERK) mitogen activated protein (MAP) kinase signaling pathway (ERK1/2 cascade) plays is a key role in transmitting signals from the cell surface to the nucleus (Nishida and Gotoh 1993; Chang and Karin, 2001). The cascade is initiated by the small G-protein Ras, which recruits Raf […], where activation occurs. Alternatively, this pathway can be activated by elevating intracellular cAMP.
# Activation of the ERK pathway is essential in increased cell division and cell survival. Sustained and constitutive activation of the ERK pathway, however, has been linked to uncontrolled cell proliferation, increased cell survival, and tumor progression. Thus, the ERK has been as an attractive target for cancer chemotherapy in the past few years (Sebolt-Leopold and Herrera, 2004). Given its physiological and pathological importance, assessment of ERK phosphorylation has been broadly performed in both basic research and drug discovery. Most assays for the measurement of ERK phosphorylation use the antibody-based detection methods, such as western blot and ELISA. These assays require multiple reagent additions with cell wash steps and are not suitable for high-throughput screening.
# The current cell-based ERK phosphorylation assay was performed using AlphaScreen platform. AlphaScreen is a two bead-based proximity-dependent chemical energy transfer luminescent assay platform. The assay reagents (ERK SureFire(TM) kit) were supplied from TGR BioSciences (Australia). […]
# The HTRF kinase assay (components supplied as kit by Cisbio) was chosen for the EGFR and EGFR mutant enzyme assays that applied the time resolved fluorescence resonance energy transfer (TR-FRET) principle. […]
# Chain of Epidermal growth factor receptor (Homo sapiens) (P00533 whole entry L858R, looked up): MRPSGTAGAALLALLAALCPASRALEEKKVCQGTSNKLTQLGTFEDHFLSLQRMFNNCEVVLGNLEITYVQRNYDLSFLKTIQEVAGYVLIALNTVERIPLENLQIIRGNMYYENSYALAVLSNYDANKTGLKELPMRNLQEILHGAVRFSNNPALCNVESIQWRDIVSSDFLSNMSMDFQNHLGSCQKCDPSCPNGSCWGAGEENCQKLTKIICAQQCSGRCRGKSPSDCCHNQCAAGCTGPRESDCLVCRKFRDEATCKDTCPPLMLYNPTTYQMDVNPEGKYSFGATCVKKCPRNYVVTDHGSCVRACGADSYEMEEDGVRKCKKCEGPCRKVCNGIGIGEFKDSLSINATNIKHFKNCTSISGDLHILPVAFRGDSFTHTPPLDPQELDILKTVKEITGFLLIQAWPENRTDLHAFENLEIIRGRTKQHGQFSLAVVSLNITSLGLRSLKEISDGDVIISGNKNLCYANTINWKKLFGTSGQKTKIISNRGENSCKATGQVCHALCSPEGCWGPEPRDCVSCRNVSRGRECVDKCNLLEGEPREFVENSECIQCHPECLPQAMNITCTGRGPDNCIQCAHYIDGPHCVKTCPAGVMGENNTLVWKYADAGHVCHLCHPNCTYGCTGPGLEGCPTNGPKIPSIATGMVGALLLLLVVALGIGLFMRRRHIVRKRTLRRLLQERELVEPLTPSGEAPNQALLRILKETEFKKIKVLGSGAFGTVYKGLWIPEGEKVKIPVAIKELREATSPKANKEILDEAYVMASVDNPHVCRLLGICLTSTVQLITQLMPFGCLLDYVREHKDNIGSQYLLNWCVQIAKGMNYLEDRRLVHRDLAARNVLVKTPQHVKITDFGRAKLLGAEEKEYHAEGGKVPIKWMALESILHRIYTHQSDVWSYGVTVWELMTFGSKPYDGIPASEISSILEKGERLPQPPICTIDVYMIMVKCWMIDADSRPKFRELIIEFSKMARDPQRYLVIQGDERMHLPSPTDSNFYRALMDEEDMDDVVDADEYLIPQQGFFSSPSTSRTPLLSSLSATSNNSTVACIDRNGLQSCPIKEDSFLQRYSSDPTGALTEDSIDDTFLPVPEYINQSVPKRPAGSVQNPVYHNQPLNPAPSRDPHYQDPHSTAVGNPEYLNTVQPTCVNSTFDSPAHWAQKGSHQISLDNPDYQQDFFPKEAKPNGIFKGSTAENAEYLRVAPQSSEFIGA
row,Compound,outcome
1,CN1CCN(c2cccc3c2C(=O)c2ccccc2C3=O)CC1,inactive
2,Cc1nc2c(=O)n(C)c(=O)nc-2n(C)n1,inactive
3,CCn1nc(-c2ccccc2)nc2c(=O)n(C)c(=O)nc1-2,inactive

# From PubChem BioAssay AID1727 (National Center for Advancing Translational Sciences (NCATS), 2009)
